Assay outcomes as filed in PubChem.
TRAIL sens C8: viability loss with TRAIL in NB7+C8 cells, primary screen, TRAIL sensitizer project, cell-based, ATPlite luminescence. inhibition (viability loss, TRAIL sensitization), % at 10 µM. 360,000 compounds, 1% hits. AID 624354, 2012;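 active = compounds causing at least 50% loss of cell viability in the single-dose screen, relative to plate controls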
HSP90 refold inh: HSP90 inhibitors, primary screen, cell lysate, luminescence. Heat shock protein HSP 90 (rabbit reticulocyte lysate; luciferase refolding). Rabbit reticulocyte lysate, luciferase refolding luminescence, 3 h. inhibition, % at 5.6 µM. 290,000 compounds, 0.91% hits. AID 1789, 2009;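 active = inhibition above the screen-wide mean plus 3 SD, computed separately per campaign, cut at about 16% in these data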;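 note: 0% = DMSO wells and 100% = 60 µM geldanamycin wells; inhibitors lower the luminescence because luciferase stays unfolded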
TROY signal inh: inhibitors of TROY-driven NF-kB signaling, primary screen, Q293 LMP1-TROYcd cells, NF-kB luciferase, uHTS; Q293 LMP1-TROYcd NF-kB luciferase reporter, 4 h; AID 1347056, 2019; 360,000 compounds, 0.98% hits; inhibition, % at 10 µM;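 active = compounds whose plate-normalised and pattern-corrected inhibition of the luciferase reporter signal at the single screening dose is 50% or more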
TWEAK-Fn14 inh: inhibitors of TWEAK-Fn14 signaling, primary screen, luciferase reporter cells, uHTS. TWEAK-stimulated Fn14 reporter cells, luciferase luminescence, 8 h. inhibition, % at 10 µM. 360,000 compounds, 2% hits; in the data active = inhibition above about 50%
PPC-1+TRAIL kill: compounds killing PPC-1 cancer cells with TRAIL present, primary screen, TRAIL potentiator project, ATPLite luminescence, uHTS. PPC-1 cells + TRAIL, ATPLite viability luminescence. cell killing (% activity), % at 4 µM or 5 µM. 220,000 compounds, 0.41% hits. AID 1443, 2008;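 active = cell killing above 50% in the first pass at 4 µM, then a duplicate retest at 5 µM averaging 50% or more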;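 note: plate controls were cells with TRAIL plus DMSO for no effect and medium-only wells lacking cells for full effect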
Platelet DG rel: inhibitors of platelet dense granule secretion, primary screen, cell-based, MLPCN, human platelets | 300,000 compounds, 0.22% hits | AID 1663, 2009 | inhibition, %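 (compounds screened at 7.5 µM in platelet-rich plasma)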 | human platelet-rich plasma, SFLLRN dense granule ATP release, luminescence;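 active = mean replicate score, as percent of positive control, at or above 50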
* marks the source's active call; other numbers are inactive results; . = not tested or not shown. Shown are actives, neighbours in structure and some others; about 3.5% of the full set was active somewhere.

SMILES | TRAIL sens C8 | HSP90 refold inh | TROY signal inh | TWEAK-Fn14 inh | PPC-1+TRAIL kill | Platelet DG rel
COc1ccccc1N1CCN(c2ccc3ccccc3n2)CC1 | 48* | 13 | 35 | 49 | . | 18
Nc1[nH]c(C(=O)c2ccccc2)c(-c2cccnc2)c1C(=O)NC1CCCCC1 | -12 | . | -17 | 0 | . | .
N/C(=N/OC(=O)c1ccccc1Cl)c1ncc([N+](=O)[O-])s1 | 28 | 8 | 1 | 50* | 13 | -4
COc1ccc(/C=N/Nc2ccccn2)c(OC)c1OC | -22 | -1 | -14 | -42 | 6 | -7
CC(=O)c1ccc(NC(=O)CCNC(=O)c2ccccc2Cl)cc1 | -13 | -3 | -4 | 2 | . | -2
O=C(O)[C@@H]1CCCN1S(=O)(=O)c1cccc2cccnc12 | -5 | . | -2 | 1 | . | .
CCC(C)(C)NC(=O)C(c1ccc(OC)cc1)N(C(=O)CCC(=O)Nc1cc(C)on1)c1ccccc1OC (centres undefined) | -10 | 1 | 11 | 57* | . | -17
c1ccc(-c2csc3ncnc(NCc4ccccn4)c23)cc1 | 17 | -1 | -14 | 65* | -1 | 1
Cc1ccccc1-n1nc2c(c1NC(=O)c1cccs1)CS(=O)(=O)C2 | -7 | 1 | -5 | -2 | . | -6
Cc1cccc(N(C)S(=O)(=O)c2ccc(-c3cnc(C4CC4)o3)cc2)c1 | 30 | -2 | 43 | 17 | . | -9
C/C=C1\NC(=O)[C@H](CC(N)=O)N(C)C(=O)C([C@@H](C)O)NC(=O)C(CCCc2ccc(OC)cc2)NC(=O)[C@H](C(C)C)NC(=O)/C(=C\C)NC(=O)[C@H](O)[C@@H](C[C@@H](O)CCCCCCC)NC(=O)[C@H](C)NC(=O)CN(C)C(=O)[C@H](CCC(N)=O)NC1=O (some centres undefined) | 1 | . | -12 | 6 | . | .
Cc1ccccc1NC(=O)c1c(C)[nH]c(=S)c(C#N)c1-c1ccco1 | -10 | 1 | -6 | 10 | 60* | -10
Cc1ccc(-c2nn3c(C)nnc3s2)cc1NC(=O)c1ccc(-c2ccc(Cl)cc2Cl)o1 | 60* | 2 | 26 | -34 | -15 | .
Nc1ccccc1C(=O)NN=Cc1cccc([N+](=O)[O-])c1 | 59* | . | -56 | 10 | . | .
CCc1ccc2nc(N(CCCN(C)C)C(=O)c3ccc(S(=O)(=O)N4CCc5ccccc5C4)cc3)sc2c1 | 80* | 2 | -87 | -208 | . | -3
O=C(CN1CCCC1c1ccc2c(c1)OCCO2)NC(=O)Nc1ccccc1 (centres undefined) | -4 | . | 60* | 68* | . | .
Cc1cc(/C=C2\SC(=O)N(C)C2=O)c(C)n1-c1ccc(S(N)(=O)=O)cc1 | -4 | -1 | -14 | -9 | . | -3
Cc1nc2cc(NC(=O)C3(C)CCCN(C(C)C)C3)ccc2o1 (centres undefined) | -8 | . | -25 | -22 | . | .
O=C(Nc1nc(-c2ccncc2)cs1)c1ccco1 | -3 | -3 | -11 | 7 | -10 | 0
O=C1C=C(N2CCOCC2)c2cccc3cccc1c23 | -9 | . | 2 | 4 | . | .
CCOC(=O)C1(C)CCN1C(=O)c1cccnc1Oc1ccccc1 (centres undefined) | 0 | . | -6 | 7 | . | .
COc1ccc(CC(=O)Nc2cccc(-c3nnc(-c4ccccc4)o3)c2)cc1OC | 56* | 3 | 69* | 102* | 24 | 5
CC1(c2ccccc2)NC(=O)N(CC(=O)N2CCN(S(=O)(=O)c3cccs3)CC2)C1=O (centres undefined) | -13 | . | -2 | -13 | . | -2
C=C1CC(COc2cc(=O)oc3ccccc23)(c2ccccc2)OC1=O (centres undefined) | 93* | . | 58* | 67* | . | .
COCCOCCn1c(CCCO)nc2ccccc21 | 2 | 2 | -17 | -12 | 9 | -3
SMILES | TRAIL sens C8 | HSP90 refold inh | TROY signal inh | TWEAK-Fn14 inh | PPC-1+TRAIL kill | Platelet DG rel
Cc1cc(Nc2cccc(Cl)c2)nc(N2CCOCC2)n1 | 3 | -2 | 91* | 92* | 15 | -2
CC(NC(=O)C1c2ccccc2Oc2ccccc21)C1CCCO1 (centres undefined) | 3 | 5 | -7 | -4 | 16 | 3
O=C(Nc1nc(-c2ccccn2)cs1)C1CC(=O)N(c2ccc3c(c2)OCCO3)C1 (centres undefined) | 5 | -2 | 20 | 70* | 26 | 13
Cc1ccc(S(=O)(=O)Nc2c(C)n(C)n(-c3ccccc3)c2=O)cc1C(=O)NCc1ccccc1 | 2 | . | 4 | -3 | . | .
CCOC(=O)C1CCCN(c2ccc(NC(=O)c3snc4c(=O)[nH]c(C)nc34)cc2)C1 (centres undefined) | -3 | 0 | 51* | -28 | 30 | -5
COc1ccc(-c2nnc3n2N=C(C)CS3)cc1 | -3 | 4 | 16 | -1 | 20 | -2
O=C(COc1ccccc1[N+](=O)[O-])Nc1ccc(N2CCN(C(=O)c3cccs3)CC2)cc1 | 33 | -3 | 76* | 72* | 25 | 1
Cc1nn(C(=O)c2ccco2)c(C)c1Br | 5 | 0 | 6 | 19 | -12 | 37
COCCNC(=O)c1cccc(OC2CCN(Cc3cccc(SC)c3)CC2)c1 | 2 | 1 | -4 | -11 | . | 20
COc1ccc2nc3cc(Cl)ccc3c(Nc3ccc(O)c(CN4CCN(C)CC4)c3)c2c1 | 74* | . | -85 | -112 | . | .
CC1C(=O)N(Cc2cn(CCC3OCCO3)nn2)CCS(=O)(=O)N1Cc1ccc(-c2ccc(Cl)c(Cl)c2)cc1 (centres undefined) | 12 | . | 37 | 56* | . | .
Cc1ccc(NC(=O)NC(=O)CN2CCCC2c2ccc3c(c2)OCCO3)cc1C (centres undefined) | -11 | . | 14 | -12 | . | .
COc1ccc(/C=C2/SC(=S)N(n3c(C)ccc3C)C2=O)cc1 | 62* | 10 | -37 | 15 | 27 | 0
O=C(COc1ccc(/C=N/NC(=O)c2cc3ccccc3o2)cc1Br)Nc1ccccc1 | 59* | -1 | 40 | -16 | 33 | -3
CCCCOc1ccc(S(=O)(=O)NC(=O)C2(C)CCN2C(=O)c2c(C)noc2C)cc1 (centres undefined) | -3 | . | 2 | -4 | . | .
Cc1ccc(OCC(=O)NNC(=O)CSC(=S)N2CCCC2)cc1 | 1 | . | 0 | 9 | . | .
CC1(C(=O)Nc2cccc3ncccc23)CCN1C(=O)Cc1ccc(-c2ccccc2)cc1 (centres undefined) | 0 | . | 24 | 32 | . | .
O=C(Nc1ccccc1C(=O)N1CCOCC1)c1noc2c1CCCC2 | -4 | -3 | 1 | -8 | 7 | -1
Cc1ccc(NC(=O)CN2CCCC2c2cccn2C)c(Br)c1 (centres undefined) | 11 | . | 27 | 38 | . | .
CN(C(=O)c1cc(S(=O)(=O)N2CCc3ccccc32)cn1C)C1CCCCC1 | 6 | 3 | 3 | -2 | . | 58*
COCCn1c(C)cc(/C=C2/NC(=O)N(c3cccc(Cl)c3)C2=O)c1C | -4 | 10 | 81* | 82* | 4 | 2
CCSc1ccccc1C(=O)n1nnc2ccccc21 | 19 | 0 | 43 | 72* | 5 | .
